Assay outcomes: PubChem BioAssay, National Center for Advancing Translational Sciences (NCATS)
Shown are actives, neighbours in structure and some others; about 7.9% of the full set was active somewhere.
SW480 rereplic = induces DNA re-replication in SW480 colon adenocarcinoma cells; AID 624297; SW480 DNA re-replication, Hoechst DNA content imaging, 48 h; Potency, µM (titrated, usually from 46.1 µM), for the others: at the top dose re-replication activation, hits mostly activators; 340,000 tested, 1.8% active; also: % of control where 0% means no effect; nearly all actives have a fitted effect of over 55% in size
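Hoechst fluorescence of nuclei (405 nm excitation, 500-530 nm emission) measured by plate-scanning imager after 48 hr compound exposure at 37 C; re-replication scored as increased number of nuclei with elevated intensity.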
KB-V1 cytotox = kills drug-selected multidrug resistant KB-V1 cells; KB-V1 MDR cells viability, CellTiter-Glo, 72 h; Potency, µM (titrated, usually from 46.1 µM), actives largely listed as cytotoxic; 400,000 tested, 3.4% active; AID 1347076; also: % is scaled to controls: 0 for no effect and ±100 for the full control effect; nearly all actives have a fitted effect of over 60% in size
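Drug-selected KB-V1 cells, grown in DMEM lacking phenol red with 10% FBS, receive compound titrations; after three days at 37 degrees C, surviving cell ATP is quantified by CellTiter-Glo luminescence and responses normalized and curve-fitted.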
HT1080NT lethal = kills 2HG-producing HT-1080-NT fibrosarcoma cells | HT-1080-NT fibrosarcoma viability, CellTiter-Glo ATP luminescence, 48 h | Potency, µM (titrated, usually from 46.1 µM), for inactives: at the highest dose activity, negative = less viability, hits mostly cytotoxic | 360,000 tested, 1.6% active | AID 686970;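 also: NT is the 2HG producing partner of a matched IDH1 knockdown line; 0% = DMSO-treated cells and -100% = media-only wells without cells; nearly all actives have a fitted effect of over 55% in size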
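HT-1080-NT fibrosarcoma cells (2HG-overproducing), 750 cells/well in RPMI with 5% FBS, dosed after 2 h and incubated 48 h at 37C. CellTiter-Glo luminescence normalized to DMSO and no-cell wells; concentration-response curves fitted and classed.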
MCF10A rereplic = DNA re-replication induction in MCF 10a cells; MCF 10A DNA re-replication, Hoechst nuclear intensity, 48 h; Potency, µM (doses to about 46.1 µM), for the others: at the highest dose activity, positive = re-replication, usual class: activators; 350,000 tested, 2.9% active; AID 624296; also: % of control where 0% means no effect; nearly all actives have a fitted effect of over 50% in size
KB-3-1 tox = kills parental KB-3-1 adenocarcinoma cells; 400,000 tested, 1.4% active; KB-3-1 viability, CellTiter-Glo ATP luminescence, 72 h; Potency, µM (doses to about 46.1 µM), usual class: cytotoxic; AID 1347075; also: % is scaled to controls: 0 for no effect and ±100 for the full control effect; nearly all actives have a fitted effect of over 60% in size
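72 h, 37 °C compound treatment of KB-3-1 parental cells; CellTiter-Glo added, 10 min, luminescence read. Data corrected against DMSO-only plates and normalized before curve fitting.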
HT1080 IDH1KD tx = HT-1080 IDH1 knockdown cell toxicity (counter line). HT-1080 IDH1 knockdown viability, ATP luminescence, 48 h. Potency, µM (highest dose often 46.1 µM), inactives show top-dose activity, negative = toxicity, usual class: cytotoxic. 360,000 tested, 2% active. AID 686971;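 also: 0% = DMSO wells and -100% = cell-free medium wells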
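Luminescent ATP read-out (CellTiter-Glo, 10 min at room temperature) after 48 h compound exposure at 37 °C gave viability of IDH1-knockdown HT-1080 cells. Activity was normalised to DMSO and cell-free wells, then fitted as concentration-response curves.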
* = called active by the depositor; i = inactive; ? = inconclusive; · = no result shown; ! = a repeat was not active; [ ] = dose if it differs, or a comment. Calls follow the shape of the dose curve; as a rule, active = well fitted curve in the direction sought with a large enough effect; inconclusive = small, poorly fitted or top-dose-only effect, or another doubt; inactive = no such curve, though single readings can be large; an effect the other way counts as inactive or inconclusive. Potency is read from the fitted curve at half-maximal effect.

SMILES | SW480 rereplic | KB-V1 cytotox | HT1080NT lethal | MCF10A rereplic | KB-3-1 tox | HT1080 IDH1KD tx
O=C(Nc1nnc(-c2ccc(F)cc2)o1)c1cc(Cl)sc1Cl | 28.7% | i | 1.2% | 1.03µM* | ? | -13.1%
COc1cccc(-c2nc(SCc3cc(=O)c4ccc(C)c(C)c4[nH]3)n[nH]2)c1 | · | i | · | · | i | ·
COc1ccc(OC)c(NC(=O)c2cccc(Cn3cc(Br)c([N+](=O)[O-])n3)c2)c1 | -54.6% | 4.61µM* | -6.1% | 5.8% | ? | -7.7%
O=C(NCCS(=O)(=O)N1CCN(c2ccccc2F)CC1)c1ccc(Cl)cc1 | -3.4% | ? | 0.2% | 13.0% | i | 1.7%
COc1ccc(Nc2nc(-c3c[nH]c4ccccc34)cs2)cc1 | ? | i | 4.0% | 16.4µM* | ? | 14.0%
CCN1/C(=C2\SC(=S)N(Cc3ccccc3)C2=O)Sc2ccccc21 | -42.2% | i | 11.2% | -2.0% | i | 11.7%
O=S1(=O)CCO[C@H]2CCCC[C@@H]2N1Cc1cccc(F)c1 | · | ? | · | · | i | ·
CCc1cccc(N2C(=O)CS(=O)(=O)C23C(=O)N(Cc2ccccc2)c2ccc(C)cc23)c1 (configuration not stated) | · | ? | · | · | i | ·
COc1ccc(CNC(=O)C(C)n2c(=O)cc(C)c3c(C)nn(-c4ccccc4)c32)cc1 (configuration not stated) | · | i | · | · | i | ·
Cn1c(=O)oc2cc(S(=O)(=O)CCC(=O)N3CCN(c4ccccc4F)CC3)ccc21 | -2.0% | ? | 1.3% | -2.0% | i | 15.6%
NC(CCc1ccccc1)c1csc(NC(=O)Nc2cccc(Cl)c2)n1 (configuration not stated) | · | i | ? | · | i | ?
Cc1cc(/C=C\c2ccc3cc(N(C)C)ccc3[n+]2C)c(C)n1-c1ccccc1 | -8.2% | ? | 0.92µM* | -2.8% | 4.61µM* | 1.46µM*
Cc1c(C(=O)Nc2cccc(Cl)c2)c2ccccn2c1CCc1ccncc1 | ? | ? | -19.0% | 7.31µM* | i | ?
CCOc1cc(/C=C\[N+](=O)[O-])ccc1OCC(=O)Nc1ccccc1C | ? | i | 2.91µM* | 2.91µM* | i | 6.51µM*
CCC12CCCN3CCc4c(n(c5ccccc45)C(O)(C(=O)OC)C1)C32 (configuration not stated) | -18.0% | i | -19.6% | 1.0% | i | 3.3%
O=C(c1cn(-c2ccccc2)nc1-c1ccccc1)N1CCOCC1 | 0.2% | i | 11.5% | -3.1% | i | 6.0%
Cc1ccnc(NC(=O)c2ccccc2NC(=O)C(C)(C)C)c1 | 16.4µM* | 10.3µM* | ? | 16.4µM* | ? | ?
FC(F)(F)c1nc2ccccc2n2c(-c3ccc(Cl)cc3Cl)nnc12 | ? | ? | ? | 25.6% | 18.4µM* | ?
CCC(=O)N1N=C(c2ccc(NS(=O)(=O)c3ccccc3)cc2)CC1c1ccco1 (configuration not stated) | -6.7% | i | -22.3% | 26.1% | ? | 0.0%
Cc1ccc(S(=O)(=O)Nc2cccc3cccnc23)cc1 | ? | ? | -1.9% | ? | i | -19.9%
NNc1cc2c(nn1)CCN(C(=O)c1ccccc1)C2 | · | i | ? | · | 18.4µM* | ?
CCOC(=O)c1cc(-c2ccc(C)cc2)n(CC(=O)Nc2ccc(OC)c(Cl)c2)c1C | · | ? | · | · | i | ·
COc1ccc(Cl)cc1NC(=S)NCCN1CCOCC1 | ? | i | 1.1% | 0.461µM* | i | 2.8%
O=S(=O)(c1ccc(NC(=S)Nc2ccc(OC(F)F)cc2)cc1)N1CCOCC1 | -5.5% | 23.1µM* | -5.5% | 0.5% | i | -3.0%
COc1ccc(C(=O)/C=C/c2cn(CC(O)CN3CCc4ccccc43)c3ccccc23)cc1OC (configuration not stated) | · | ? | · | · | i | ·
SMILES | SW480 rereplic | KB-V1 cytotox | HT1080NT lethal | MCF10A rereplic | KB-3-1 tox | HT1080 IDH1KD tx
Cn1c(=O)c2c(nc(SCc3nc(N)nc(N4CCCCC4)n3)n2C)n(C)c1=O | 27.5% | 14.6µM* | 7.9% | -44.6% | ? | 2.2%
COc1cc(/C=C/C(=O)c2ccc(F)cc2)cc(OC)c1OC | 18.4µM* | ? | 23.1µM* | ? | i | 18.4µM*
CC(=O)c1ccc(N2CCN(CC(=O)Nc3ccccc3C(=O)NC3CC3)CC2)c(F)c1 | -6.7% | i | -2.6%[9.24 µM] | 18.4µM* | i | -1.3%
CN(CC(=O)Nc1ccc2c(c1)OCCO2)S(=O)(=O)c1ccc(Br)s1 | -3.6% | i | 2.3% | 24.9% | i | -2.6%
CC1CCC2(CC1)NC(=S)N(c1ccccc1)N2 (configuration not stated) | -2.9% | i | ? | 8.4% | i | 18.4µM*
CCOC(=O)C(C)C(C)=O (configuration not stated) | 23.5% | ? | ? | 9.4% | ? | 58µM*
CC(C)(C)c1ccc(-c2conc2N)cc1 | ? | i | ? | 17.8µM* | i | ?
O=C1NC[C@@H](CCCCN2C[C@H](Cc3ccc(O)cc3)N(CCC3CCCCC3)C(=O)C2=O)N(CCc2ccc(O)cc2)C1=O | · | i | 18.4% | · | i | 17.9%
COc1ccc2c(c1)[nH]c(=O)c1sc3ccccc3c12 | 3.0% | i | -29.1% | 13µM* | i | -29.5%
Cc1sc2ncn(CC(=O)N3CCN(c4ccccc4)CC3)c(=O)c2c1S(=O)(=O)N1CCN(c2ncccn2)CC1 | · | i | · | · | i | ·
CCc1cc2c(=O)n(CC(C)C)cnc2s1 | 234.2% | ? | 2.9% | -8.6% | i | 1.2%
COc1cc(Nc2c3c(nc4ccccc24)CCC3)cc(OC)c1OC | 13µM* | 3.66µM* | 1.46µM* | 8.2µM* | 2.31µM* | 2.06µM*
CN1C2C=C(N(CCc3c[nH]c4ccccc34)C(=O)c3ccc(Cl)cc3)CC1CC2 (configuration not stated) | ? | 23.1µM* | ? | 9.8% | ? | ?
CCCN1CCN(CCCNC(=O)c2ccc3c(c2)sc2nc(-c4ccc(OCC)cc4)cn23)CC1 | · | ? | · | · | 18.4µM* | ·
CCCN1CCN(c2nnc(-n3cccc3C(=O)Nc3cc(Cl)ccc3C)s2)CC1 | · | i | · | · | i | ·
COc1ccccc1-c1cc(C(=O)NCCc2ccccc2)no1 | ? | 11.6µM*! | -23.4% | 14.6µM* | ? | ?
COCCn1c(SCc2ccccc2F)nc2c([nH]c3ccccc32)c1=O | · | i | · | · | i | ·
